D1 PAM – Potentiators of Human D1 Dopamine Receptor: qHTS | HEK293 TREx D1 cells, calcium flux, dopamine EC20 potentiation | potentiation, % at 10 µM | 0.036% of 360,000 active; in the data active means potentiation above about 30%; further: 0% is about no effect
DRD3 antagonist – qHTS of D3 Dopamine Receptor Antagonist: qHTS | D(3) dopamine receptor (Homo sapiens), P35462 | 2.5% of 360,000 active | D3R cells, DiscoveRx beta-arrestin luminescence, antagonist mode; hits give low values | max response, negative = inhibition, %; in the data active means max response below about -50%; inconclusive means no clear call, values can overlap the other calls; further: on the % scale 0 is the no-effect control and ±100 the full control effect
Target sequence (P35462 whole entry, looked up): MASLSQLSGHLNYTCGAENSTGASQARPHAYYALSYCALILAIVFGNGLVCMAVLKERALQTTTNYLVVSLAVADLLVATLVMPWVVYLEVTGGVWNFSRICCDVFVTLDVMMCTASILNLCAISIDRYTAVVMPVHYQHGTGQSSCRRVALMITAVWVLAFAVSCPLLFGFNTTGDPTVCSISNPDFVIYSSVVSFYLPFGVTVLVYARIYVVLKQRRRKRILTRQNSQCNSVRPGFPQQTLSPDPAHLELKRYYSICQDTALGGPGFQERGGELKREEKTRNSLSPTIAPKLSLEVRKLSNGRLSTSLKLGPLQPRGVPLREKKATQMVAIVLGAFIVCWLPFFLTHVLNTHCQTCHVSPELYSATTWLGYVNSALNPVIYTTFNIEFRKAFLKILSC
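Cells expressing the human receptor were seeded at 1500 cells/well, incubated overnight at 37 degrees C in 5% CO2, then exposed to library compounds with dopamine controls for 90 minutes at 37 degrees C before luminescent detection.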
D1 antag – Antagonist of Human D 1 Dopamine Receptor: qHTS; D(1A) dopamine receptor (Homo sapiens), P21728; HEK293 TREx D1 cells, calcium flux, dopamine EC80; hits give low values; activity change, negative = inhibition, % at 10 µM; 3.2% of 360,000 active; in the data active means activity change below about -30%; further: on the % scale 0 is the no-effect control and ±100 the full control effect
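Using tetracycline-induced force-coupled D1 Hek293 cells and a calcium dye, signals were followed for 180 s after compound, then for 180 s after EC80 dopamine, to detect inhibitors.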
D3 ag – qHTS of D3 Dopamine Receptor Agonist: qHTS | 0.58% of 410,000 active | AID 652048, 2013 | D(3) dopamine receptor (Homo sapiens), P35462 | D3R DiscoveRx beta-arrestin cells, luminescence, 90 min | max activation, %; in the data active means max activation above about 30%; further: 0% is about no effect
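Cells at 1500/well, incubated overnight, then treated with pinned compounds (dopamine as control) for 90 min at 37 degrees C. DiscoveRx reagent added for 30 - 60 minutes at room temperature; luminescence read.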
D1 ag – Allosteric Agonists of the Human D1 Dopamine Receptor: qHTS; activation, % at 2 µM; AID 504660, 2011; HEK293 T-REx D1 cells, calcium flux, agonist mode; 1% of 360,000 active; D(1A) dopamine receptor (Homo sapiens), P21728; in the data active means activation above about 30%; further: 0% is about no effect
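Inducible HEK293 T-REx D1 cells, force-coupled to calcium signalling, were plated at 4000 cells/well with tetracycline and held overnight at 30 C. After no-wash calcium dye loading, compound-evoked calcium rise over 180 s flagged agonists.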
Active calls of the source: *; u = inconclusive; x = no result shown. Rows were chosen to be rich in hits. Some 6% of all compounds tested hit in one or more screens of this group.

SMILES	D1 PAM	DRD3 antagonist	D1 antag	D3 ag	D1 ag
COc1ccc(NC(=O)Cn2c(=O)n(Cc3ccccc3)c(=O)c3sc4ccccc4c32)cc1	2	x	-30*	0	3
COc1ccccc1C(=O)C1CCCN(Cc2ccc(Oc3ncccn3)cc2)C1 (centres undefined)	-5	0	-2	-16	3
CCc1ccc(C(=O)CCC(=O)Nc2ccc(OC)c(S(=O)(=O)N3CCCCC3)c2)cc1	x	4	-41*	3	7
O=C(Nc1cccc([N+](=O)[O-])c1)Nc1ccc2c(c1)CCC2	-4	0	-64*	-6	21
CC(=O)N1CCc2cc(Br)cc(S(=O)(=O)NCCCN3CCCC(C)C3)c21 (centres undefined)	-3	-60*	-2	-5	0
COc1ccc(-c2cc(OC(=O)c3ccc(F)cc3)c3c(C)oc(C)c3c(=O)c2)cc1OC	-1	x	-5	-3	-1
CCC(C(=O)NC1CCCC1)N(C(=O)Cn1nnc(-c2ccc(OC)c(OC)c2)n1)c1cccc(O)c1 (centres undefined)	-6	3	-4	3	-1
CCCS(=O)(=O)c1nc(S(=O)(=O)c2ccc(C)cc2)c(N(C)Cc2ccccc2)s1	-2	x	-21	-16	35*
COc1cc(/C=C2/SC(=Nc3ccc(O)cc3)NC2=O)cc(OC)c1O	-4	-9	-5	0	47*
COc1ccc(/C=C/C(=O)c2ccccc2)cc1COc1ccc(F)cc1	-6	2	-33*	6	17
O=C(CNC(=O)c1ccc2ccccc2c1)OC(C(=O)Nc1cc(C(F)(F)F)ccc1Cl)c1ccccc1 (centres undefined)	4	x	24	x	5
COc1ccc2[nH]c3c(=O)n(CCCCC(=O)N4CCC(C(N)=O)CC4)c(=S)[nH]c3c2c1	0	52	-36*	-5	2
COC(=O)c1cn(NC(=O)/C=C/c2cc(OC)ccc2OC)c(=O)c2ccccc12	-5	9	2	-6	1
Cc1nnc(SCc2ccccc2Cl)c2cc3occc3n12	3	x	4	6	4
COc1ccccc1Nc1nc(N)nc(CN2CCN(Cc3ccccc3)CC2)n1	-5	-23	-37*	0	0
C/C(N)=C(/C#N)C(=O)COC(=O)c1ccc(O)cc1	-2	7	-3	-13	1
COC(=O)c1c(-c2cccs2)csc1NC(=O)c1ccc(C(C)(C)C)cc1	-2	x	6	14	1
COc1ccccc1C(NC(=O)C1CCN(CCOc2ccc(Cl)cc2)CC1)c1ccccn1 (centres undefined)	x	-78*	x	-8	x
Cc1cccc(Nc2nc(N)nc(CN3CCN(c4ccccc4)CC3)n2)c1	-1	0	12	7	1
Cc1cc(N(CCO)CCO)ccc1N=Nc1cc(F)ccc1F	-5	-74*	-28	-8	-1
O=C(Cn1cnc2ccccc21)OCC(=O)N1CCCc2ccccc21	-1	35	-61*	2	8
CCN(CC)C(=O)C1CCN(Cc2ccc(OCc3ccccc3)cc2)CC1	-1	5	-8	-6	14
Cc1onc(-c2c(Cl)cccc2Cl)c1/C(N)=N/OC(=O)C(C)(C)C	-1	-12	7	36*	3
CCc1ccc(CNc2ccc(N3CCN(C(C)=O)CC3)cc2)cc1	0	10	-14	4	34*
CC(C)OCCCN(C)C1CCN(S(=O)(=O)c2csc(C(N)=O)c2)CC1	2	-8	-7	-6	1
SMILES	D1 PAM	DRD3 antagonist	D1 antag	D3 ag	D1 ag
Nc1nc(Nc2cccc(Cl)c2)sc1C(=O)c1ccc(F)cc1	-5	x	-37*	-19	-2
Cc1ccc(NC(=O)CSCn2nnc3c(=O)[nH]c(Cc4ccc(F)cc4)nc32)c(C)c1	0	x	-11	-2	3
COc1cccc(-c2ccc(NC(=O)C3CCCN(CCCn4nc(C)cc4C)C3)cc2)c1 (centres undefined)	-7	5	-21	-2	41*
Cn1cnc(S(=O)(=O)N2CCC(C(=O)N3CCN(c4ccccc4F)CC3)CC2)c1	0	x	8	-5	-1
COc1ccc(CNC(=O)c2cc3c(=O)[nH]c4ccccc4c3n2C)c(OC)c1	7	x	3	-16	1
CC(=O)OC/C=C(\C)CCC=C(C)C	4	5	-2	5	5
O=C(CSc1cccc[n+]1[O-])N1CCCCCC1	1	8	-34*	-2	3
CC(C)N1CC=C2C(C#N)=C(N)C(C#N)(C#N)C(c3ccccc3)C2C1 (centres undefined)	-4	-77*	-9	0	19
COc1ccc(CN(CCc2ccccc2)Cc2ccccc2)cc1OC	-4	-16	-18	-13	6
Cc1ccccc1Cn1nnc2c(=O)[nH]c(C3CCCN(C(=O)c4ccc(F)cc4)C3)nc21 (centres undefined)	-2	x	28	8	6

Screening data from PubChem.
